Measured values taken from the supplement of paper PMC10338343.
± gives the standard deviation. Over roughly 5,500 sequences, “pre-steady-state target cleavage rate” has its median near 0.1; the highest 2% begin near 0.64. The entries come from a sample that favours the highest values as a whole.

What follows are sequences tested on MIWI (PIWIL1) piRISC loaded with piRNA #2 (30 nt) (assay: pre-steady-state target cleavage rate (min^-1); MIWI and MILI are mouse PIWI proteins and EfPiwi is from a freshwater sponge; tags in brackets are library labels; higher = faster piRNA-guided slicing of the target). Conditions: guide: piRNA #2 5'p-UUAGGUAACCCAGUAGAUCCAGAGGAAUUC; auxiliary factor: 500 nM mouse GTSF1.
Summary of the method: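 In HEPES–potassium acetate buffer at 33 °C, […] transcribed, DNA-blocked target RNA library was mixed with 1 nM active affinity-purified piRISC carrying one synthetic guide, with or without 500 nM GTSF1 partner protein, for 0–8 or 0–960 min. Uncleaved targets were sequenced and normalised to depth and to weakly complementary targets; three trials were pooled and k3 was capped at 0.0001 min^-1. The pre-steady-state cleavage rate followed from a burst-and-steady-state fit.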

Sequence | pre-steady-state target cleavage rate
CUUUUCCUCUGGAUCUUCUGGGAUACCUAA | 0.146 ± 0.022
CUUAACCUCUGGAUCUAGUGGGUUACCAAA | 0.0597 ± 0.0073
CUAUUCCUCUCGAUCUACUGGGUUACCUUA | 0.583 ± 0.056
GUAUUCCUCUCGAUCUACUGGGUUACCUAA | 0.193 ± 0.044
CUAUUCCUCUGGAUCUACUGGUUACCUAA | 0.104 ± 0.026
CUUAAGGUCUGGAUCUACUGCGUUACCAAA | 0.109 ± 0.029
CUUAAGGUCUGGAUGUUCUGGGUUACCUAA | 0.05 ± 0.018
GAAUUCCUCUGGAUCUACUCGGUUACGUAA | 0.155 ± 0.021
GAAUUGCUCUGGAUCUACUGGCUUACCUAA | 0.0382 ± 0.014
CUUAACCUCUGGAUCUACUGGGUUACACUAA | 0.344 ± 0.042
CUUAAGCAGAGGAUCUACUGGGUUACCUAA | 0.0315 ± 0.0087
CUUAAGGACAGGUUCUACUGGGUUACCUAA | 0.0257 ± 0.017
CAAUUCCUCUGGAUGUACUGGGUUACCUAA | 0.578 ± 0.054
CAAUUCCUCUCGAUCUACUGGGUUACCAAA | 0.904 ± 0.073
GAAUUCCUCUGGAUUCUACUGGGUUACCUAA | 0.224 ± 0.036
CUAUUCCUCCGGAUCUACUGGGUUACCUAA | 0.697 ± 0.12
CUAUUCCUCCUGGAUCUACUGGGUUACCUAA | 0.613 ± 0.06
GAAUACCUCAGGAUCUACUGGGUUACCUAA | 0.421 ± 0.043
CUUAAGGUCAGGAUCUACUGGGUAACCUAA | 0.00869 ± 0.0069
CUUUUCCUCUCGAUGUACUGGGUUACCUAA | 0.592 ± 0.043
GAAUUCCUCUGGAAGUACUGGGUUACCUAA | 0.511 ± 0.047
GAAUUCCACUCGAUCUACUGGGUUACCUAA | 0.564 ± 0.056
CUUAACCUCUGGUUCUACUGGCUUACCUAA | 0.112 ± 0.014
CUAUUCCUCUCGAUCAACUGGGUUACCUAA | 0.637 ± 0.047
CUUAUCCUCUGGAUACUACUGGGUUACCUAA | 0.419 ± 0.059

Sequence | pre-steady-state target cleavage rate
CUAUUCCUCUGGUUCUACUGGGUUACGUAA | 0.629 ± 0.059
CUAUUCCACUGGAUCUACUCGGUUACCUAA | 0.0817 ± 0.018
GAAUUCCUCUGGUUCUACUGGGUUACCUUA | 0.427 ± 0.064
CUUAAGGUCUUGGAUCUACUGGGUUACCUAA | 0.291 ± 0.03
CUUAACCUCUGAAUCUACUGGGUUACCUAA | 0.158 ± 0.019
CUUAUCCUCUGGAUCUACUGGGUUAUCCUAA | 0.413 ± 0.057
CUAUUCCUCUGGAUCUACUGGGUUACCAUA | 0.413 ± 0.054
CAAUACCUCUCGAUCUACUGGGUUACCUAA | 0.625 ± 0.056
CUUAAGGACUGGAUCUUCUGGGUUACCUAA | 0.0593 ± 0.037
CUAUUCCUCUCGAUGUACUGGGUUACCUAA | 0.636 ± 0.045
CUUAUCCUCUGGAUCUACUGGGUUACCAUAA | 0.452 ± 0.06
GAAUUCCUCUGGAUACUACUGGGUUACCUAA | 0.373 ± 0.056
CUAUUCCUCUGGAACUACUGGGUUUCCUAA | 0.337 ± 0.12
GAAUUCCUCUGGUUCUACUGGGUUUCCUAA | 0.923 ± 0.3
CAAUUCCUCUGGAACUACUCGGUUACCUAA | 0.157 ± 0.022
CUAUACCUCUGCAUCUACUGGGUUACCUAA | 0.439 ± 0.042
CUAUUCCUCUGGAUCUACUCCGUUACCUAA | 0.0198 ± 0.0061
CAAUUCCUCAGCAUCUACUGGGUUACCUAA | 0.437 ± 0.044
CAAUUCCUGACGAUCUACUGGGUUACCUAA | 0.212 ± 0.034
CUAUUCCUCUCGAUCUACUGGGUUACGUAA | 0.935 ± 0.047
CUUAAGGAGUGGAACUACUGGGUUACCUAA | 0.0357 ± 0.024
CAAUUCCUCUGGAUUACUGGGUUACCUAA | 0.692 ± 0.054
CUUAACCACUGGAACUACUGGGUUACCUAA | 0.292 ± 0.025
CUAUUCCUCUGGAAGUACUGGGUUACCUAA | 0.631 ± 0.046
GAAUUCCACUGGAUCUACUCGGUUACCUAA | 0.193 ± 0.022

Sequence | pre-steady-state target cleavage rate
CAAUUCCUCUGGUUCUACUGGGUUACGUAA | 0.688 ± 0.045
CUUAAGGAGACCUUCUACAGCGUUACCUAA | 0.00566 ± 0.0029
GAAUUCCUCUGGAUCUAGUGGGAUACCUAA | 0.0616 ± 0.011
CAAUUCCUCUGAUCUACUGGGUUACCUAA | 0.528 ± 0.061
CUUUACCUCUGGAUCUACUCGGUUACCUAA | 0.0688 ± 0.0087
CUUAACCUCUCGAUCUACUGCGUUACCUAA | 0.614 ± 0.057
CUAUACCUCUGGUUCUACUGGGUUACCUAA | 0.696 ± 0.053
CUUAUCCUCUCGAUCUACUGGGUUACCAAA | 0.542 ± 0.041
CUAUUCCUCUGGUUCUACUGGGUAACCUAA | 0.156 ± 0.033
GAAUUCCUCUGGAUCUACUGGGUUUCCUAA | 0.27 ± 0.047
CUAAUCCUCUGGAUCUACUGGGUUACGUAA | 0.66 ± 0.052
CAAUUCGUCUGGAUCUACUGCGUUACCUAA | 0.376 ± 0.044
CUUAAGGAGUGGAUCUACUGGGUUGCCUAA | 0.0417 ± 0.011
CUUUUCCGUCUGGAUCUACUGGGUUACCUAA | 0.385 ± 0.039
CUUUUCCUCUGGAUCUACUGGGUUACCAUAA | 0.422 ± 0.047
CUUUUCCUCUGCAUCUACUGGGAUACCUAA | 0.128 ± 0.018
GAAUUCCUCAGGAUCUACUGCGUUACCUAA | 0.518 ± 0.048
CUUAUCCUCUCGAUCUACUGGGUUACGUAA | 0.728 ± 0.046
CAAUUCCUCACGAUCUACUGGGUUACCUAA | 0.784 ± 0.05
CUAUUCCUCUAGAUCUACUGGGUUACCUAA | 0.67 ± 0.042
CAUUUCCUCUCGAUCUACUGGGUUACCUAA | 0.808 ± 0.052
CUAUUCCUCUGGAUACUACUGGGUUACCUAA | 0.422 ± 0.056
CAAUUCCUCUGGAUCUACUGGAGUUACCUAA | 0.00382 ± 0.0035
GAAUUCCUCUCGAUGUACUGGGUUACCUAA | 0.645 ± 0.052
CAUUUCCACUGGAUCUACUGGGUUACCUAA | 0.478 ± 0.058
